# Test results: publication PMC7862700, “An all-to-all approach to the identification of sequence-specific readers for epigenetic DNA modifications on cytosine”
# Experiments:
# Assay in all cases: DAPPL (digital affinity profiling via proximity ligation, sequencing); 10 mM Tris-HCl pH 7.5, 50 mM NaCl, 1 mM DTT, 4% glycerol, room temperature, 30 min; GST-TFs on glutathione beads, 16-mer random dsDNA library, 0.1% formaldehyde crosslink after washing; high values mean tight binding
# [1] = target: T1, FEV (Homo sapiens, UniProt Q99581 1-238); conditions: protein: recombinant; tags: N-terminal GST; dsDNA, one strand shown
# T1 sequence: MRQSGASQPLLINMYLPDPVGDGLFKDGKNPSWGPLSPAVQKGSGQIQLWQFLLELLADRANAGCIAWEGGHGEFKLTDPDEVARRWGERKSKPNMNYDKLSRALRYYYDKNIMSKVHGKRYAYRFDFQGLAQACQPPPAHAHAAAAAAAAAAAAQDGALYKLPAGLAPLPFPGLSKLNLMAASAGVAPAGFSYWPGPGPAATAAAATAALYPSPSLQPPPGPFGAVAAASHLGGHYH
# Summary of the method: (§1)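 Human transcription factors fused to GST were expressed in yeast, captured on glutathione beads, given DNA barcodes and pooled with a GST-only negative control. Pools were incubated with 200 nmole of a 16-mer random double-stranded DNA library in Tris/NaCl/DTT/glycerol buffer at room temperature for 30 min. They were then washed, crosslinked with 0.1% formaldehyde, proximity-ligated (BsaI/T4 ligase, 1 h, 37 °C), PCR-amplified and sequenced on an Illumina NextSeq500. Binding signal is each 6-mer's read frequency for a factor divided by its frequency for the GST control.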
# [2] = target: ETV5 (Homo sapiens, UniProt P41161 1-510); conditions: protein: recombinant; tags: N-terminal GST; dsDNA, one strand shown
# Summary of the method: as §1
# [3] = target: HSF1 (Homo sapiens, UniProt Q00613 1-529); conditions: protein: recombinant; tags: N-terminal GST; chain copies: 3; dsDNA, one strand shown
# Summary of the method: as §1
# [4] = target: T2, SPIC (Homo sapiens, UniProt Q8N5J4 1-248); conditions: protein: recombinant; tags: N-terminal GST; dsDNA, one strand shown
# T2 sequence: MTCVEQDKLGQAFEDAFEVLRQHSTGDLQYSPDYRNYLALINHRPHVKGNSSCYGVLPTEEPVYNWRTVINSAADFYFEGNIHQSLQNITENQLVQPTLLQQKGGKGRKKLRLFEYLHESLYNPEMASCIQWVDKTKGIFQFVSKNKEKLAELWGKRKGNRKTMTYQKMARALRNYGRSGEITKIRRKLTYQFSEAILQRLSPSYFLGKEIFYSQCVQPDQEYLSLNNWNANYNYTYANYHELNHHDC
# Summary of the method: as §1
# [5] = target: ELF4 (Homo sapiens, UniProt Q99607 1-663); conditions: protein: recombinant; tags: N-terminal GST; dsDNA, one strand shown
# Summary of the method: as §1
# [6] = target: T3, ELK4 (Homo sapiens, UniProt P28324-2 1-405); conditions: protein: recombinant; tags: N-terminal GST; dsDNA, one strand shown
# T3 sequence: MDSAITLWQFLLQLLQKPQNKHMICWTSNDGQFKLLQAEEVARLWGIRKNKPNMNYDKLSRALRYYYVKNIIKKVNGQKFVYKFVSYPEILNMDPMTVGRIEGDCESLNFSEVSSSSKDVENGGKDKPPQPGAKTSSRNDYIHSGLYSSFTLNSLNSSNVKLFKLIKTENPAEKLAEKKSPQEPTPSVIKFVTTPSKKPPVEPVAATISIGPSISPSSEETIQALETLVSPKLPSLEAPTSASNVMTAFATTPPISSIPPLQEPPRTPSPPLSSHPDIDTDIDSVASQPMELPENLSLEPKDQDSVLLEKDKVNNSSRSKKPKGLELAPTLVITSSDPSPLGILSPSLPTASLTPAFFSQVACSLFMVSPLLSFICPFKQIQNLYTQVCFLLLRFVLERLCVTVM
# Summary of the method: as §1
# [7] = target: T4, ETV2 (Homo sapiens, UniProt O00321 1-342); conditions: protein: recombinant; tags: N-terminal GST; dsDNA, one strand shown
# T4 sequence: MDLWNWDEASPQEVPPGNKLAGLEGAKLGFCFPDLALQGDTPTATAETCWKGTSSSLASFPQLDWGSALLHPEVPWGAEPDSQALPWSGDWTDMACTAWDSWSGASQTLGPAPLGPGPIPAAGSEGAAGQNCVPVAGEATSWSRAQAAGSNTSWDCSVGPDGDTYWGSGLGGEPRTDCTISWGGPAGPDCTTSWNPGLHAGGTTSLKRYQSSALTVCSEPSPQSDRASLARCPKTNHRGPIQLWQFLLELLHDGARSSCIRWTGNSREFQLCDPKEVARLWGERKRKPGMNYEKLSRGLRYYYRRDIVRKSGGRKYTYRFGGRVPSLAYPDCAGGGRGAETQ
# Summary of the method: as §1
# [8] = target: T5, ELF3 (Homo sapiens, UniProt P78545 1-371); conditions: protein: recombinant; tags: N-terminal GST; dsDNA, one strand shown
# T5 sequence: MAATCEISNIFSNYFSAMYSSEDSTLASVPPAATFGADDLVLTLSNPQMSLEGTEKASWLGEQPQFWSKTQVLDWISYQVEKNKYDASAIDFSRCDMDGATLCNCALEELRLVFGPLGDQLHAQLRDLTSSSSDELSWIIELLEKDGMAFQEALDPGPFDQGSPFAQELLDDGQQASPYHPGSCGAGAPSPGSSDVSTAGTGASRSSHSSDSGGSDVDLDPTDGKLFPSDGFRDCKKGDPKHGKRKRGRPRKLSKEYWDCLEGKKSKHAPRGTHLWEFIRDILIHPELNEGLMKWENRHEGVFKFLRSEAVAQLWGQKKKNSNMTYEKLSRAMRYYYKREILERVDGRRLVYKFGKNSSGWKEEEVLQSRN
# Summary of the method: as §1
# [9] = target: CRX (Homo sapiens, UniProt O43186 1-299); conditions: protein: recombinant; tags: N-terminal GST; dsDNA, one strand shown
# Summary of the method: as §1
# [10] = target: ETV1 (Homo sapiens, UniProt P50549 1-477); conditions: protein: recombinant; tags: N-terminal GST; dsDNA, one strand shown
# Summary of the method: as §1
# [11] = target: T6, ERF (Homo sapiens, UniProt P50548 1-548); conditions: protein: recombinant; tags: N-terminal GST; dsDNA, one strand shown
# T6 sequence: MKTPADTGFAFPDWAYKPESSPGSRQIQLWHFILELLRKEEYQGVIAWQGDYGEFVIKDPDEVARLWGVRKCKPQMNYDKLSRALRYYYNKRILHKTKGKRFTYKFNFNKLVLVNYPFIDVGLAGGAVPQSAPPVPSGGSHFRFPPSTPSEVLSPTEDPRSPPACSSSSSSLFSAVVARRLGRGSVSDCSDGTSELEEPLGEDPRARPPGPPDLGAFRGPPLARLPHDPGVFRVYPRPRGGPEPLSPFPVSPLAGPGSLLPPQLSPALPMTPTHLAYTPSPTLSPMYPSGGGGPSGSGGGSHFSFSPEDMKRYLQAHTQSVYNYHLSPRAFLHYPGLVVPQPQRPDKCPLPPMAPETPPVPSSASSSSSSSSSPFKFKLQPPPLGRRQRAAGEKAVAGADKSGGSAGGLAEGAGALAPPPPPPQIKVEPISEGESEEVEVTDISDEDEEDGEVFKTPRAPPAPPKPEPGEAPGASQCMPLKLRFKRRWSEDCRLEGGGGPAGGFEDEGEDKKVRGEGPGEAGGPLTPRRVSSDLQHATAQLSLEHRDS
# Summary of the method: as §1
# [12] = target: T7, ETV3L (Homo sapiens, UniProt Q6ZN32 1-361); conditions: protein: recombinant; tags: N-terminal GST; dsDNA, one strand shown
# T7 sequence: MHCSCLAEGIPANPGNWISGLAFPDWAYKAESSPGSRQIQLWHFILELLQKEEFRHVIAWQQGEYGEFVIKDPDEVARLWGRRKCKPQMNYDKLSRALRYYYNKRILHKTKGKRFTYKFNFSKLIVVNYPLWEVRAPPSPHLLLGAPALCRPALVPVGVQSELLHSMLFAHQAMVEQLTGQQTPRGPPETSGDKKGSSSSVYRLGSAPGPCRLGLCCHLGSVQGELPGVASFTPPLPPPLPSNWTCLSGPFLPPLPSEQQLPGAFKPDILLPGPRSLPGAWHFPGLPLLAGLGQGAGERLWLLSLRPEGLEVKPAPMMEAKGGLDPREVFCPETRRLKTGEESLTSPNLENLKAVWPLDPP
# Summary of the method: as §1
# [13] = target: T8, ETS2 (Homo sapiens, UniProt P15036 1-469); conditions: protein: recombinant; tags: N-terminal GST; dsDNA, one strand shown
# T8 sequence: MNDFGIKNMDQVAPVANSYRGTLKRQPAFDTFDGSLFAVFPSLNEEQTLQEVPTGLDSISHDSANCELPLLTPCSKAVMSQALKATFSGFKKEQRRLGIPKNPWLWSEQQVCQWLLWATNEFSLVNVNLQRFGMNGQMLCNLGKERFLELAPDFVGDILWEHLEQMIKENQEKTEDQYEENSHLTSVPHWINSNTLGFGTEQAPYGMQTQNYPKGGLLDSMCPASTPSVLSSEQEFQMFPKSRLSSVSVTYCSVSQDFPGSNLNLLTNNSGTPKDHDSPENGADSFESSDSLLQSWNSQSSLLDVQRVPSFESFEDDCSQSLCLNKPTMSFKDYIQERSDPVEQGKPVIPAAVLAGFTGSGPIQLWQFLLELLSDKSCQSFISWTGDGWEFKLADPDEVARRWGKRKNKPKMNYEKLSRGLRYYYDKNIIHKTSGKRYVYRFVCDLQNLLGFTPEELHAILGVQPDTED
# Summary of the method: as §1
# [14] = target: T9, SPDEF (Homo sapiens, UniProt O95238 1-335); conditions: protein: recombinant; tags: N-terminal GST; dsDNA, one strand shown
# T9 sequence: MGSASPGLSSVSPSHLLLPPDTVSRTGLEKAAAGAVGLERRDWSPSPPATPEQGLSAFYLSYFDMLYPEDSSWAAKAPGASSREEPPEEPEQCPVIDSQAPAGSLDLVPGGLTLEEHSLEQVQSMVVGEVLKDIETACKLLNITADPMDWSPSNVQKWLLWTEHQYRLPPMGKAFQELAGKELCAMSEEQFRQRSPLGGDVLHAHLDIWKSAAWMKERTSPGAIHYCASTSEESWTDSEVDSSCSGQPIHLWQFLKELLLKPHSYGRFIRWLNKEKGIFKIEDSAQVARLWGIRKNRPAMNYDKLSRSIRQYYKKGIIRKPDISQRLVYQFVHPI
# Summary of the method: as §1
# [15] = target: T10, ETV7 (Homo sapiens, UniProt Q9Y603 1-341); conditions: protein: recombinant; tags: N-terminal GST; dsDNA, one strand shown
# T10 sequence: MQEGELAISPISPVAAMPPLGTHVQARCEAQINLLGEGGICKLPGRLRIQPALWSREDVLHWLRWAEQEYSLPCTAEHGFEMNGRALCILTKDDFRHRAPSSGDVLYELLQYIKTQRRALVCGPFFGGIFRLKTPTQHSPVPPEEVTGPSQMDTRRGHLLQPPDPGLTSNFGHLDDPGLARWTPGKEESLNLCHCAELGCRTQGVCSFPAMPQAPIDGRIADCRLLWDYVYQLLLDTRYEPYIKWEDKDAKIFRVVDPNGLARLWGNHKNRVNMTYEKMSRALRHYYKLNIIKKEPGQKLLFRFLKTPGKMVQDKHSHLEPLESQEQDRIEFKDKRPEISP
# Summary of the method: as §1
# [16] = target: T11, ELF5 (Homo sapiens, UniProt Q9UKW6-2 1-255); conditions: protein: recombinant; tags: N-terminal GST; dsDNA, one strand shown
# T11 sequence: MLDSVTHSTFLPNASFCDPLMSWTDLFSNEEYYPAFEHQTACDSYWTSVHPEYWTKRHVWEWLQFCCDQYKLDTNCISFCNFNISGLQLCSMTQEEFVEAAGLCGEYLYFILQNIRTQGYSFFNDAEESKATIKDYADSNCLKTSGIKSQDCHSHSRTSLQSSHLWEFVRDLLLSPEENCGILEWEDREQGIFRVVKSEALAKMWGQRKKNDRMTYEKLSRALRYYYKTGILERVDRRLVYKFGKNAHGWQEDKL
# Summary of the method: as §1
# [17] = target: T12, ETV3 (Homo sapiens, UniProt P41162-2 1-143); conditions: protein: recombinant; tags: N-terminal GST; dsDNA, one strand shown
# T12 sequence: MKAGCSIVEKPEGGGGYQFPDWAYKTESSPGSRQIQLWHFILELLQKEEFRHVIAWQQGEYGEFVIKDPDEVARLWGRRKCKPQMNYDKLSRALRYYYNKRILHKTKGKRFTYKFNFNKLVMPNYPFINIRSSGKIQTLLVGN
# Summary of the method: as §1
# [18] = target: ETV6 (Homo sapiens, UniProt P41212 1-452); conditions: protein: recombinant; tags: N-terminal GST; dsDNA, one strand shown
# Summary of the method: as §1
# Chain of CRX (O43186 whole entry): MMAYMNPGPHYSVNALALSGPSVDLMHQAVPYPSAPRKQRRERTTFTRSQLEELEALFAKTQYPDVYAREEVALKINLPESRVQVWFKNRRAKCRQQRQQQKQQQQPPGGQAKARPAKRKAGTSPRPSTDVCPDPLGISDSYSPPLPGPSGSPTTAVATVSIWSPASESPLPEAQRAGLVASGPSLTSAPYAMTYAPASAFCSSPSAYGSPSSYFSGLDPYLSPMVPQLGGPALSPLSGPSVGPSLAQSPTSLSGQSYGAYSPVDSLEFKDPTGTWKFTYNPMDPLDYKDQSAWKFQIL
# Chain of HSF1 (Q00613 whole entry): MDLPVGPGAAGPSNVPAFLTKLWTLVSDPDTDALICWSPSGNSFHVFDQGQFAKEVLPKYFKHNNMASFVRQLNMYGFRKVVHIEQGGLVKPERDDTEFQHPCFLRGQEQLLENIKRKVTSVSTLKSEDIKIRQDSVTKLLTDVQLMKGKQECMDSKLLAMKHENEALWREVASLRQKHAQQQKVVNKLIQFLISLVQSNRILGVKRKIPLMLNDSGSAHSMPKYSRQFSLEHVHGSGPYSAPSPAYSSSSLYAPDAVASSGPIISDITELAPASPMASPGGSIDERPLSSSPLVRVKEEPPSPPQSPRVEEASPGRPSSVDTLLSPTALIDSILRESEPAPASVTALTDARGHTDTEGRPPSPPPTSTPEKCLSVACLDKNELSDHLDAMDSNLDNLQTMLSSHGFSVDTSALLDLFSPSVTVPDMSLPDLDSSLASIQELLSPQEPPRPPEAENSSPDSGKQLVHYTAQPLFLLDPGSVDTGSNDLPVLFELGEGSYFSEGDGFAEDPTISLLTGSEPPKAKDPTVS
# Chain of ETV1 (P50549 whole entry): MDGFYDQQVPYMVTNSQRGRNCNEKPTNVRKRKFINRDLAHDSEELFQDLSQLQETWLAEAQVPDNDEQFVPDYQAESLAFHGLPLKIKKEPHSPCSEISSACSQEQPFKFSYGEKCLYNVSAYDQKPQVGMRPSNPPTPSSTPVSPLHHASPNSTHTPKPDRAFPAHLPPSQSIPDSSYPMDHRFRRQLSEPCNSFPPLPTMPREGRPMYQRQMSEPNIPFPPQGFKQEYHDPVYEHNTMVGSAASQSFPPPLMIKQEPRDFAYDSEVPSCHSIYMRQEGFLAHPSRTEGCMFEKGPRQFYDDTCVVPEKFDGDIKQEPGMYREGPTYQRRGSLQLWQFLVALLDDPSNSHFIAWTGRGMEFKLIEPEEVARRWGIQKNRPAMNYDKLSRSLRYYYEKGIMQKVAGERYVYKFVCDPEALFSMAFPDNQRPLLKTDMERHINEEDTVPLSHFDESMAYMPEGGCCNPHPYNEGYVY
# Chain of ETV5 (P41161 whole entry): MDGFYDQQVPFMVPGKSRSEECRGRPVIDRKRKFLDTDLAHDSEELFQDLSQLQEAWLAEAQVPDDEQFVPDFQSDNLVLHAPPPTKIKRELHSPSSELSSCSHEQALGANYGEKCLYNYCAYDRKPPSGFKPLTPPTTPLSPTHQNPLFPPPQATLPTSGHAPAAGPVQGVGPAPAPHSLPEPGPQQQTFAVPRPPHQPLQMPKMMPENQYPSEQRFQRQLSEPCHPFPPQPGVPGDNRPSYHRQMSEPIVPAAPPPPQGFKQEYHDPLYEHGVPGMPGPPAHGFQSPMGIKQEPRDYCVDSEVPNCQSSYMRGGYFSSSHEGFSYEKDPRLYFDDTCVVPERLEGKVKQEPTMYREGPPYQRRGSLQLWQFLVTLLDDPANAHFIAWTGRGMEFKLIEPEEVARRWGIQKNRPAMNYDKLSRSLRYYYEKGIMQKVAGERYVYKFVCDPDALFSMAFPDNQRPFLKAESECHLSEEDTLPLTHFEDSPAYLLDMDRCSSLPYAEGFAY
# Chain of ELF4 (Q99607 whole entry): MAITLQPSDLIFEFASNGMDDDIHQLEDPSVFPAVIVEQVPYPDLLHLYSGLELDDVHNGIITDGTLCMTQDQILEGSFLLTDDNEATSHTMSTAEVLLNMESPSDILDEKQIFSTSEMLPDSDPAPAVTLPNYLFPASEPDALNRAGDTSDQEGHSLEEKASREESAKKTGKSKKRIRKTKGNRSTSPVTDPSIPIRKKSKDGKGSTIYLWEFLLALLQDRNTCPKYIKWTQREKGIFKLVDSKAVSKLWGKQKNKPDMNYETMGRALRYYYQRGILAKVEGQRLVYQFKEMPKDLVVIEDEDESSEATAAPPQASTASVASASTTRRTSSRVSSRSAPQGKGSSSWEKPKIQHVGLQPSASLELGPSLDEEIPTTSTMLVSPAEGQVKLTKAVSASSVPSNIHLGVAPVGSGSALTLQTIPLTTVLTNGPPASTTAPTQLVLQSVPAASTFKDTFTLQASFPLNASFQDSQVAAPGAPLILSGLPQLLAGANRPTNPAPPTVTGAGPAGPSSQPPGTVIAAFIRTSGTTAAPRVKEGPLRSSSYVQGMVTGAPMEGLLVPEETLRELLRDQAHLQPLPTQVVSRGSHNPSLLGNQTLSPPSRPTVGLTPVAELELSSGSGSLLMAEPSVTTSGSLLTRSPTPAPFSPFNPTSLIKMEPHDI
# Chain of ETV6 (P41212 whole entry): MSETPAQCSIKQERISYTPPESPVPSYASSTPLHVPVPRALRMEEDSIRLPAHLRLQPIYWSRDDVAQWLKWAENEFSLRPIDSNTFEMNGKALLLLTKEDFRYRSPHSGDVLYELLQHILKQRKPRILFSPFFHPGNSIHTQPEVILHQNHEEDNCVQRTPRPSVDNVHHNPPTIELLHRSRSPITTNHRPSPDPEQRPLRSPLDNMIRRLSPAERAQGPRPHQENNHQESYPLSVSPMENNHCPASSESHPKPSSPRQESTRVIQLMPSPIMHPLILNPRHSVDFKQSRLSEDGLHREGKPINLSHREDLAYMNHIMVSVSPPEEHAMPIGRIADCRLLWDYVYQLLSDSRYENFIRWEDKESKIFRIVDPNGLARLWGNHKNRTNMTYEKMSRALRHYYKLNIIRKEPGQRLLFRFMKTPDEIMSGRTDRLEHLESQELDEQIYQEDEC
sequence,measurement,setting,value
CACTTA,binding signal,[1],"1.19 fold enrichment (6-mer frequency, TF over GST control)"
same,binding signal,[2],"1.2 fold enrichment (6-mer frequency, TF over GST control)"
same,binding signal,[3],"1.26 fold enrichment (6-mer frequency, TF over GST control)"
same,binding signal,[4],"1.08 fold enrichment (6-mer frequency, TF over GST control)"
same,binding signal,[5],"1.19 fold enrichment (6-mer frequency, TF over GST control)"
same,binding signal,[6],"1.13 fold enrichment (6-mer frequency, TF over GST control)"
same,binding signal,[7],"1.21 fold enrichment (6-mer frequency, TF over GST control)"
same,binding signal,[8],"1.24 fold enrichment (6-mer frequency, TF over GST control)"
same,binding signal,[9],"1.62 fold enrichment (6-mer frequency, TF over GST control)"
same,binding signal,[10],"1.25 fold enrichment (6-mer frequency, TF over GST control)"
same,binding signal,[11],"1.22 fold enrichment (6-mer frequency, TF over GST control)"
same,binding signal,[12],"1.13 fold enrichment (6-mer frequency, TF over GST control)"
same,binding signal,[13],"1.22 fold enrichment (6-mer frequency, TF over GST control)"
same,binding signal,[14],"1.34 fold enrichment (6-mer frequency, TF over GST control)"
same,binding signal,[15],"1.21 fold enrichment (6-mer frequency, TF over GST control)"
same,binding signal,[16],"1.18 fold enrichment (6-mer frequency, TF over GST control)"
same,binding signal,[17],"1.24 fold enrichment (6-mer frequency, TF over GST control)"
same,binding signal,[18],"1.23 fold enrichment (6-mer frequency, TF over GST control)"
